Results from PubChem BioAssay AID1420 (Emory University Molecular Libraries Screening Center, 2008).
The whole screen tested about 1,100 compounds, of which about 65 (6%) were called active. No rule for the calls is given here. A selection follows. Results with a measured potency or affinity are listed apart.

The compounds below were run against Calpain-2 catalytic subunit (Sus scrofa) (UniProt P43367) (assay: m-calpain protease blockers, concentration series – biochemical, fluorogenic peptide substrate, dose response (AID 1420)). Conditions: purified calpain II, 30 min; series mostly up to 50 µM; percent of control activity: at the top concentration.
Sequence of Calpain-2 catalytic subunit (Sus scrofa) (P43367 whole entry, looked up): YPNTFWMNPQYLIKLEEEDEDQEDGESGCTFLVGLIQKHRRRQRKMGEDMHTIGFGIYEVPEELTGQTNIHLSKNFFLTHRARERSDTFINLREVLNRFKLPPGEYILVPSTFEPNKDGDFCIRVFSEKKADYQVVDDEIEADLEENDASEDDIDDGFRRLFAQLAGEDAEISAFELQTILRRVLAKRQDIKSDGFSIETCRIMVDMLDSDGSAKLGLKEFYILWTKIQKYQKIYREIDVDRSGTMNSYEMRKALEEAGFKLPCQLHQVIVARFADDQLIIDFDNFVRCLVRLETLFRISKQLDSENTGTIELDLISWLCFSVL

Percent of control activity, inactive:
O=C(NNC(=O)c1cc(OCC(F)(F)F)ccc1OCC(F)(F)F)c1cccc(C(F)(F)F)c1 119%
CN(C)c1cccc(C(=O)OCC(=O)Nc2ccccc2Cl)c1 126%
CCOC(=O)C(C)Oc1ccc(OCc2ccccc2)cc1 (stereo not drawn) 106%
